AC50 and outcome data for 17 molecules are collected here from PubChem BioAssay (EPA / NIEHS).

The structures appear in SMILES notation. Inconclusive results are not listed. Activity calls are given as the source filed them. The calls were made as follows: active = hit-call score of the fitted dose curve at least 0.9, where 1 is the maximum; inconclusive = response in the unintended direction; inactive = score below 0.9.

human Serotonin, 5-Hydroxytryptamine Receptor 7 (5HT7), HTR7 (gene 3363), sequence (P34969 whole entry, looked up): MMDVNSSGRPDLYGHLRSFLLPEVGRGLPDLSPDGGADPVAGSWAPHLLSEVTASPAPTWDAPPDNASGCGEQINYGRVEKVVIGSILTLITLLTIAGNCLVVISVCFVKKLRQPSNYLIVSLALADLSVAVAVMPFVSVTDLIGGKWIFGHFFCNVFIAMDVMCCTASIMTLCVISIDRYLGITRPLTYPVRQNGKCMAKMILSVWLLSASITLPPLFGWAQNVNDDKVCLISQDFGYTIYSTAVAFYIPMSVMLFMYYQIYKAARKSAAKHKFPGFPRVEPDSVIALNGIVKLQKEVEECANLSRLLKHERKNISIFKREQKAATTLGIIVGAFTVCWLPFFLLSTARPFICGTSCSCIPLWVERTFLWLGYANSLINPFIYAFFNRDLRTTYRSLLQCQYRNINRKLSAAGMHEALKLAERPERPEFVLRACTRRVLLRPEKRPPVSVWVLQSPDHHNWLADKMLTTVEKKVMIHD
human Adenosine A2a Receptor (AdoRA2a), ADORA2A (gene 135), sequence (P29274 whole entry, looked up): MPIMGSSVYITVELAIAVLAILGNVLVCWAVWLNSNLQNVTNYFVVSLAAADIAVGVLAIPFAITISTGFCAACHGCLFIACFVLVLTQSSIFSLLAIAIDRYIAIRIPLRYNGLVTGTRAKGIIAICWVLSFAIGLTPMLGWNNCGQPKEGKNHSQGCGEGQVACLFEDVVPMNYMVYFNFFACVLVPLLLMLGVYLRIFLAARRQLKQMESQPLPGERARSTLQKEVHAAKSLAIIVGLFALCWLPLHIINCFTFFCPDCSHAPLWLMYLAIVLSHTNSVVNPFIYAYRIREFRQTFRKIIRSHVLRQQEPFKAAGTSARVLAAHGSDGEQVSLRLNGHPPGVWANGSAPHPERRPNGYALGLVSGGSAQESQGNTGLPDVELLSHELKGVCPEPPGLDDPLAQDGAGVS
human Serotonin, 5-Hydroxytryptamine Receptor 6 (5HT6), HTR6 (gene 3362), sequence (P50406 whole entry, looked up): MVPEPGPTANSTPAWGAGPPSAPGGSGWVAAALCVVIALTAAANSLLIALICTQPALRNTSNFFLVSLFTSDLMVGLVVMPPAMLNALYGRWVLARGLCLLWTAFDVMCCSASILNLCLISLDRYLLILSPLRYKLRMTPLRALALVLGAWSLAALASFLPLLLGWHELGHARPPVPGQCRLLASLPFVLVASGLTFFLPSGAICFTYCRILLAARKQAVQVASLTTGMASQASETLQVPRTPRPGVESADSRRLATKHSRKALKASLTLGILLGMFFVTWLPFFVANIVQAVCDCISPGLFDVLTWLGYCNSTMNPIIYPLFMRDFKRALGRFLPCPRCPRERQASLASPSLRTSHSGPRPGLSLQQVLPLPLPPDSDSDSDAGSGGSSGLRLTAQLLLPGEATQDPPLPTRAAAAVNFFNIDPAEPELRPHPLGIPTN

The target of the first experiment is human Serotonin, 5-Hydroxytryptamine Receptor 6 (5HT6), HTR6 (gene 3362) (UniProt P50406). Put plainly: NVS_GPCR_h5HT6: NovaScreen (NVS) G Protein-Coupled Receptor Assay for human Serotonin, 5-Hydroxytryptamine Receptor 6 (5HT6) (AID 2283253). The gist of the method:
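Radioligand binding to 5HT6 in HEK293-derived membranes, cell-free, 1 h after dosing; bound ligand measured by filter-based scintillation counting. Primary screen in duplicate at 25 uM; actives retested in concentration series.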
What is called AC50 is the midpoint of the concentration-response curve, whichever way the signal moves. As to `CN1CCN(c2ccccc2/C=C2\SCCN(c3ccc(Cl)c(Cl)c3)C2=O)CC1`, the AC50 was 1.45 µM (active).
For the molecule `CCCCCCCCCCCCc1ccccc1S(=O)(=O)O`, the AC50 is 31.9 µM (active).
For `CC(=O)NC1(c2cccc(F)c2)CCN(CC[C@@]2(c3ccc(Cl)c(Cl)c3)CN(c3ccccc3)C(=O)CO2)CC1`, the AC50 is 5.94 µM (active).
The same measure, in the same setting: the result for `CCC(=C(c1ccc(O)cc1)c1ccc(OCCN(C)C)cc1)c1ccccc1` reads 1.74 µM (active); that for `CCCOc1sc(C(=O)N2CCC(c3cc(CN)ccc3F)CC2)c(C)c1Br`, 8.41 µM (active).

The next experiment concerns the target human Serotonin, 5-Hydroxytryptamine Receptor 7 (5HT7), HTR7 (gene 3363) (UniProt P34969). Kind of experiment: NVS_GPCR_h5HT7: NovaScreen (NVS) G Protein-Coupled Receptor Assay for human Serotonin, 5-Hydroxytryptamine Receptor 7 (5HT7) (AID 2283255).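 Also: hits reduce specific radioligand binding relative to DMSO.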 The gist of the method:
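Radioligand displacement on membranes from CHO cells expressing human 5HT7, 1 h incubation, filter-based scintillation counting. Primary screen used a single 25 uM concentration in duplicate; actives were followed up in concentration series.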
As to `O=[N+]([O-])c1ccc(O)cc1`, the molecule was called inactive.
On to `O=C(OCCOCCOC(=O)c1ccccc1)c1ccccc1`, for which the AC50 was 8.96 µM (active).
The same measure, in the same setting: the result for `CN1CCN(c2ccccc2/C=C2\SCCN(c3ccc(Cl)c(Cl)c3)C2=O)CC1` reads 0.0142 µM (active).
In the case of `Cc1oc(-c2ccccc2)nc1CCOc1ccc(C[C@H](Nc2ccccc2C(=O)c2ccccc2)C(=O)O)cc1`, the molecule was classed as inactive.
On the same count and under the same terms, next, `Oc1cccc(O)c1`: “inactive”; `NC(=O)N1C(=O)C(C(=O)c2cc(Cl)cs2)c2cc(F)c(Cl)cc21` (stereo not drawn): “inactive”; `CC[C@H](c1ccc(O)cc1)[C@@H](CC)c1ccc(O)cc1`: “inactive”.
Take `CCN(CC)CCNc1ccc(CNC=O)c2sc3ccc(OC)cc3c(=O)c12`: the molecule was called inactive.
Turning to `O=C(O)Cc1cc(I)c(Oc2cc(I)c(O)c(I)c2)c(I)c1`, the AC50 is 5.26 µM (active).
With `CCCCCCCCCCCCc1ccccc1S(=O)(=O)O`, the AC50 was 7.69 µM (active).
The same measure, in the same setting: the result for `NC(=O)N(O)[C@@H]1C=C[C@H](Oc2cccc(Oc3ccc(F)cc3)c2)C1` reads 12.8 µM (active); that for `CC(=O)NC1(c2cccc(F)c2)CCN(CC[C@@]2(c3ccc(Cl)c(Cl)c3)CN(c3ccccc3)C(=O)CO2)CC1`, 20.8 µM (active); that for `CCC(=C(c1ccc(O)cc1)c1ccc(OCCN(C)C)cc1)c1ccccc1`, 5.49 µM (active).
Still for that read-out and setting: next, `CC#C[C@]1(O)CC[C@H]2[C@@H]3CCC4=CC(=O)CCC4=C3[C@@H](c3ccc(N(C)C)cc3)C[C@@]21C`: 23.7 µM (active); `CCCOc1sc(C(=O)N2CCC(c3cc(CN)ccc3F)CC2)c(C)c1Br`: 5.09 µM (active).

For a further experiment, the target named is human Adenosine A2a Receptor (AdoRA2a), ADORA2A (gene 135) (UniProt P29274). Put plainly: NVS_GPCR_hAdoRA2a: NovaScreen (NVS) G Protein-Coupled Receptor Assay for human Adenosine A2a Receptor (AdoRA2a) (AID 2283256). The method in brief:
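Cell-free radioligand binding on membranes from HEK293 expressing the receptor; competitive displacement read 1.5 h after dosing by filter-based scintillation counting. Primary screen in duplicate at 25 uM; actives followed in concentration series, with DMSO as baseline.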
As to `Oc1cc2ccccc2c2ccccc12`, the outcome was inactive.
As to `NC(=O)N1C(=O)C(C(=O)c2cc(Cl)cs2)c2cc(F)c(Cl)cc21` (stereo not drawn), the AC50 was 19.7 µM (active).
On the same count and under the same terms, next, `CC[C@H](c1ccc(O)cc1)[C@@H](CC)c1ccc(O)cc1`: 12.4 µM (active); `CCN(CC)CCNc1ccc(CNC=O)c2sc3ccc(OC)cc3c(=O)c12`: 5.28 µM (active).
Consider `CC(C)(C)c1ccc(O)c(C(C)(C)C)c1`, for which the molecule was classed as inactive.
`CCCCCCCCCCCCc1ccccc1S(=O)(=O)O`: the AC50 was 22.6 µM (active).
The same measure, in the same setting: the result for `CCC(=C(c1ccc(O)cc1)c1ccc(OCCN(C)C)cc1)c1ccccc1` reads 3.08 µM (active).
In the case of `CC#C[C@]1(O)CC[C@H]2[C@@H]3CCC4=CC(=O)CCC4=C3[C@@H](c3ccc(N(C)C)cc3)C[C@@]21C`, the molecule was called inactive.
